Laboratory results from the supplement of paper PMC6555819.

Test system: VDR:RXRa (NR concentration 270 nM, RXRa partner concentration 90 nM)
Assay: PBM binding z-score (relative to random genomic background probes); higher = stronger binding; sequences stand for … in GC…GCGATTGACAGCGTAGAATGAAGG
Method: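 Protein-binding microarray (Agilent 4x180K custom design, double-stranded 60-nt probes: 5' GC cap, 34-nt variable region, 24-nt constant primer region; full probe sequence given). Purified or IVT nuclear receptor:RXRα heterodimers (3:1 NR:RXRα, mostly 270:90 nM) or homodimers were incubated for 1 h in PBS with 2% milk and no ligand, then detected with Alexa488 antibodies. Fluorescence from o1-orientation probes (~5 replicates averaged) was converted to z-scores against 500 random hg19 background probes. Variable regions are seed direct-repeat (DR0–DR5) sites, all their single-nucleotide variants and half-site ablations.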

First: GCAGACAGGTGAAACGCAGGTACCTCAGGGTGGC
Second: GTTAGTTGGTCAGTAAAAGGTCACACACCGGTCG
The PBM binding z-score of the first is lower: -0.756 for the first, 4.28 for the second.

First: CCTCGGAGGACAGAAGGACAGAGCTGTCCGCTTT
Second: ACTAGCAGGCCAAGTTTGGCTCACTCAAACAAAG
The PBM binding z-score of the first is higher: -0.413 for the first, -0.767 for the second.

Going from ATCTCTAGGTAAAGATAGTTCAGTGTATGCAAAT to TCGATTAGGTTAGGGGCATTCAGAATGGCGTCGA, the PBM binding z-score falls from 0.93 to 0.781.

Compared with CCTCGTAGGACAGAAGGTCAGAGCTGTCCGCTTT, GCAGACAGGTGAAACGGAGGTAACTCAGGGTGGC is lower in PBM binding z-score: 1.13 for the first, -0.2 for the second.

First: TCTTGTAGATCAACAGGTTAAGAAAGCTGGCCAA
Second: AGAATGAGGTTATACGCAGATCAGGGAAGAAAGT
The PBM binding z-score of the first is lower: 0.855 for the first, 1.35 for the second.

Compared with CCTAGTTGGTCAAGGTCACAGACGCTATAGGTAC, ACTATTAGTGGACTTAGGGCAACCGATACGACGC is lower in PBM binding z-score: 4.29 for the first, 0.119 for the second.

First: CCGACTGGGGCAAGGTTACTATAACGCACAGCCA
Second: ATCTCTAGGTAACCAAGATCAGTGAATGCCGAAC
The PBM binding z-score of the first is lower: 0.0885 for the first, 0.294 for the second.

Compared with CGTCAAAGTCCAACTAAGGTAACGTAAAGCACGC, ATATGTAGGTTACATCCGGGCCATTCAGGCTATG is higher in PBM binding z-score: 0.393 for the first, 0.659 for the second.

First: ATCTCTAGGTACGACTCAGTTCAGTGAAGAACGC
Second: TCTCGGAGGACACGGAGGTCAGAGCTTTCCAGAG
The PBM binding z-score of the first is lower: 1.28 for the first, 3.39 for the second.

Going from CCAGACAGGTGAGAAGGAAACTCAGCCTCGATTA to ATATGTAGGTTAAGGGTCATTCGGGTTGGTTCGC, the PBM binding z-score rises from -0.211 to 6.18.

Compared with ATATGTAGGTTAGCTGGGGTCAGTCAGACTAGGC, ACTATTAGTTGATTTAGGGCAACCGATACGACGC is lower in PBM binding z-score: 4.52 for the first, 0.131 for the second.

Going from TCTATTAGTTGAAGGGTAACCGACGAGTCCGTTT to TCAGACAGGTGTAGGTAACTCAGGTACGCAGTCG, the PBM binding z-score falls from 1.2 to 0.89.

Going from ATATGTAGGTTAGCTGGGGTCACTCAGACTAGGC to CATACAGGGTCAGCTAGGCAAGAGTAGGGACGGC, the PBM binding z-score falls from 5.64 to 2.53.

Going from TTGCCTAGGTCATTCAGGGGCCAGTATAGAAAGC to TCCTATAGGTAAAAGGTGAAAGTCGGTGTGGTAA, the PBM binding z-score falls from 3.15 to 1.17.

First: ACAGAGAGGTGAGTGAAGGTAACTCAGCTGGACG
Second: CCTAGTTGGTCCAGGTCACACACGCTATAGGTAC
The PBM binding z-score of the first is lower: 0.13 for the first, 2.54 for the second.

Going from AACGAAAGGTCGTGAGGTGAGTATACAGAAAGGC to GCTAGTTGGTCAGGAAAAGGTCACACACCGGTCG, the PBM binding z-score falls from 3.68 to 3.66.

Going from CCTATTAGTTGACCATGAGGGCAACCGAAGCTCG to CCTTACGGCTCACTCCAGGTTATAGCATCGGAGT, the PBM binding z-score falls from 1.02 to 0.016.

Going from CATACAGGGTCAGCTAGGCCAGAGTAGGGACGGC to GGAACGAGGGCATTCGAGTTGATATCATGGCGAT, the PBM binding z-score rises from 3.8 to 3.92.

First: GCATATAGCTAATACAAGGTGAAAGTCCGATTGT
Second: TCATATAGGTAATACAGGTCAAAGTCGGCATCTA
The PBM binding z-score of the first is lower: 0.231 for the first, 4.07 for the second.

Going from TCTATTAGTTGAAGGGCAAGCGACGAGTCCGTTT to AGAATGAGGTTAAGATCAGCGAAACAGAATACAT, the PBM binding z-score falls from 0.979 to 0.872.
